Measured values published in PubChem BioAssay (EPA / NIEHS).
Active and inactive are the calls of the source. The calls were made as follows: active = hit-call score of the fitted dose curve at least 0.9, where 1 is the maximum; inactive = score below 0.9.

Experiments:
[1] = ATG_M_32_CIS: Attagene CIS-FACTORIAL HepG2 Assay for M32 Transcription Factor (Internal Marker) (AID 2282949); conditions: HepG2 Attagene cis-factorial M32 reporter, mRNA; actives raise or lower the signal;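 also: background control marker of the multiplexed CIS panel rather than a real target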
Summary of the method: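 HepG2 human liver cells transiently transfected with cis-promoter-driven multiple reporter transcription units, dosed 24 h. Reporter mRNA quantified by RT-PCR, FAM-labelled primer extension, HpaI digest and capillary electrophoresis; bidirectional fit versus DMSO baseline.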

[2] = ATG_M_06_CIS: Attagene CIS-FACTORIAL HepG2 Assay for M06 Transcription Factor (Internal Marker) (AID 2282950); conditions: HepG2 Attagene CIS-FACTORIAL M06 internal marker reporter; actives raise or lower the signal
Summary of the method: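 Serves as a background control readout. Transfected HepG2 exposed to compounds for 24 h, then reporter transcripts quantified by fluorescent RT-PCR and capillary electrophoresis. Both directions fitted against DMSO baseline.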

[3] = biological target: Hypoxia-inducible factor 1-alpha (Homo sapiens) (UniProt Q16665); assay: ATG_HIF1a_CIS: Attagene CIS-FACTORIAL HepG2 Assay for human Hypoxia Inducible Factor 1 (HIF1A) (AID 2282951); conditions: HepG2 Attagene cis-factorial HIF1a reporter transcription; actives raise or lower the signal
Chain of Hypoxia-inducible factor 1-alpha (Homo sapiens) (Q16665 whole entry, looked up, the tested form may be a part): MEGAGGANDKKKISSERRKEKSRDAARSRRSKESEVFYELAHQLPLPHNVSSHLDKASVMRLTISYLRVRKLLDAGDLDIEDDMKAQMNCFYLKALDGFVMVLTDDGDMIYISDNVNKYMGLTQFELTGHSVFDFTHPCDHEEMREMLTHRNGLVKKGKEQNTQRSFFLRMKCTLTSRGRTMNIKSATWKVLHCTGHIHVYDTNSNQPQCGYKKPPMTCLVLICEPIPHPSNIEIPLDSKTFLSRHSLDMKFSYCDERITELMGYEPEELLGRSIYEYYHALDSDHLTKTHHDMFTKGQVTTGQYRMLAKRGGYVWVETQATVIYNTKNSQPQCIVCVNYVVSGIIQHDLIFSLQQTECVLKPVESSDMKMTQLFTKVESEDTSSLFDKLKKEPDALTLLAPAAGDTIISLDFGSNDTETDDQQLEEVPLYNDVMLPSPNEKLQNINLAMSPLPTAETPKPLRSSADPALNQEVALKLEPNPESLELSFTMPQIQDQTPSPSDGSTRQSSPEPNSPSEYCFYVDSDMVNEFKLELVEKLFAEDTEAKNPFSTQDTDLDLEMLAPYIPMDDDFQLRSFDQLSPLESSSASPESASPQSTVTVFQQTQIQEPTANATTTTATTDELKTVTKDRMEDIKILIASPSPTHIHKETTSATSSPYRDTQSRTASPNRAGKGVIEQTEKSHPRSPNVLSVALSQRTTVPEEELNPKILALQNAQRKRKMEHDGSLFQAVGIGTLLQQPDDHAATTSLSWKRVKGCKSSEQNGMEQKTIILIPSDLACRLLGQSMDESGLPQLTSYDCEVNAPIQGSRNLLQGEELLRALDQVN
Summary of the method: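 Transient MRTU transfection of human HepG2 liver cells, 24 h compound treatment, then total RNA isolation, oligo(dT) reverse transcription, PCR amplification, fluorescent labelling and capillary electrophoresis of reporter fragments. Gain or loss relative to DMSO.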

[4] = biological target: Hepatocyte nuclear factor 6 (Homo sapiens) (UniProt Q9UBC0); assay: ATG_HNF6_CIS: Attagene CIS-FACTORIAL HepG2 Assay for human Hepatocyte Nuclear Factor 6 (HNF6) (AID 2282952); conditions: HepG2 Attagene cis-factorial HNF6 reporter transcription; actives raise or lower the signal
Chain of Hepatocyte nuclear factor 6 (Homo sapiens) (Q9UBC0 whole entry, looked up, the tested form may be a part): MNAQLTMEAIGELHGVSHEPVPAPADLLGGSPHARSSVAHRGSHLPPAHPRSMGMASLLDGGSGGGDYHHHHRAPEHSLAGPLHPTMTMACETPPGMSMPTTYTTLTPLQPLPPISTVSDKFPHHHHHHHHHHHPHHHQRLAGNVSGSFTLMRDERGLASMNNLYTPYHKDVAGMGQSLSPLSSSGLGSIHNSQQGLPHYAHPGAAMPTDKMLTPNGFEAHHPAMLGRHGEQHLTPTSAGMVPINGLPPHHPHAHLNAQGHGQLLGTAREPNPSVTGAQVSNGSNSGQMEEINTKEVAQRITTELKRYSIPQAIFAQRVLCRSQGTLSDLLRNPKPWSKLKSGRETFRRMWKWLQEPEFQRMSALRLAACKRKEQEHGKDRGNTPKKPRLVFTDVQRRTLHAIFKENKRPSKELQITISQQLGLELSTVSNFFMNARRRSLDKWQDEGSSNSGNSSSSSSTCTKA
Summary of the method: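 Twenty-four-hour chemical treatment of reporter-transfected HepG2 cells precedes RNA isolation, DNase-treated reverse transcription and PCR of reporter sequences. Labelled fragments are sized by capillary electrophoresis and fitted bidirectionally versus DMSO.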

[5] = ATG_MRE_CIS: Attagene CIS-FACTORIAL HepG2 Assay for human Metal Responsive Element (MRE) (AID 2282954); conditions: HepG2 MRE cis-reporter transcription, Attagene multiplex; actives raise or lower the signal
Summary of the method: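 Cells were transfected with cis-promoter reporter transcription units, then dosed for 24 h. RNA was reverse-transcribed, amplified, fluorescently labelled and resolved by capillary electrophoresis, and activity was fitted in both directions relative to DMSO.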

[6] = ATG_PBREM_CIS: Attagene CIS-FACTORIAL HepG2 Assay for human Phenobarbital-responsive Enhancer Module (PBREM) (AID 2282955); conditions: HepG2 PBREM cis-reporter, Attagene multiplexed transcription; actives raise or lower the signal
Summary of the method: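 Endogenous transcription factors in human liver HepG2 cells drive a PBREM cis-element reporter, whose transcript level after 24 h treatment is quantified by RT-PCR with capillary electrophoresis; activity fitted in both directions against DMSO.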

[7] = biological target: Paired box protein Pax-6 (Homo sapiens) (UniProt P26367); assay: ATG_Pax6_CIS: Attagene CIS-FACTORIAL HepG2 Assay for human Paired Box 6 (PAX6) (AID 2282956); conditions: HepG2 CIS-FACTORIAL PAX6 reporter transcription, RNA readout; actives raise or lower the signal
Chain of Paired box protein Pax-6 (Homo sapiens) (P26367 whole entry, looked up): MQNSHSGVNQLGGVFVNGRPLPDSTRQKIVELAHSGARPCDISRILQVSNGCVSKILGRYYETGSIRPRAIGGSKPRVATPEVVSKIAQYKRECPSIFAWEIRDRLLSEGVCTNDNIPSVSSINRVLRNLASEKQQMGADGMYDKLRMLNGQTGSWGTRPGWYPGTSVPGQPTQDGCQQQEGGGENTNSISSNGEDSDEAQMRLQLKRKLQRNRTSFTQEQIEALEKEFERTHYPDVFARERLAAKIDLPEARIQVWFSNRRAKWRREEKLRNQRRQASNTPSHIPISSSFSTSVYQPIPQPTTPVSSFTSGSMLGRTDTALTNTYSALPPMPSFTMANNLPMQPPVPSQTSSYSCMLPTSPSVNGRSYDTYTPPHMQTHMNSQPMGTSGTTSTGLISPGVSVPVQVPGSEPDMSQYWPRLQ
Summary of the method: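 Read-out is reporter transcript level, measured by RT-PCR with fluorescent primer extension and capillary electrophoresis after 24 h dosing of transfected HepG2 cells. Activity in either direction fitted relative to DMSO control.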

[8] = ATG_PXRE_CIS: Attagene CIS-FACTORIAL HepG2 Assay for human Pregnane X Receptor Element (PXRE) (AID 2282957); conditions: HepG2 Attagene CIS-FACTORIAL PXRE reporter, mRNA; actives raise or lower the signal
Summary of the method: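 Bidirectional activity, baselined to DMSO, derived from reporter mRNA fluorescence (RT-PCR plus capillary electrophoresis) in HepG2 cells bearing cis-promoter reporter units, 24 h exposure.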

[9] = ATG_PPRE_CIS: Attagene CIS-FACTORIAL HepG2 Assay for human Peroxisome Proliferator-activated Response Element (PPRE) (AID 2282958); conditions: HepG2 PPRE cis-element reporter, Attagene transcription factor profiling; actives raise or lower the signal
Summary of the method: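 HepG2, transient MRTU transfection (cis promoter elements, endogenous TFs). 24 h dosing. RNA → oligo(dT) RT → PCR → 6-FAM primer extension → HpaI digest → CE. Bidirectional fit vs DMSO.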

[10] = ATG_RORE_CIS: Attagene CIS-FACTORIAL HepG2 Assay for human RAR-related Orphan Receptor Element (RORE) (AID 2282959); conditions: HepG2 Attagene cis-factorial RORE reporter, mRNA; actives raise or lower the signal
Summary of the method: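 Transient MRTU transfection of human HepG2 liver cells (FuGene 6); 24 h compound exposure; TriZol RNA, oligo(dT) RT, PCR, FAM labeling, HpaI cut, CE fragment analysis. DMSO = negative control/baseline.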

[11] = biological target: Transcription factor Sp1 (Homo sapiens) (UniProt P08047); assay: ATG_Sp1_CIS: Attagene CIS-FACTORIAL HepG2 Assay for human Specificity Protein 1 (Sp1) (AID 2282961); conditions: HepG2 Sp1 cis-reporter transcription, actives raise or lower the signal
Chain of Transcription factor Sp1 (Homo sapiens) (P08047 whole entry, looked up): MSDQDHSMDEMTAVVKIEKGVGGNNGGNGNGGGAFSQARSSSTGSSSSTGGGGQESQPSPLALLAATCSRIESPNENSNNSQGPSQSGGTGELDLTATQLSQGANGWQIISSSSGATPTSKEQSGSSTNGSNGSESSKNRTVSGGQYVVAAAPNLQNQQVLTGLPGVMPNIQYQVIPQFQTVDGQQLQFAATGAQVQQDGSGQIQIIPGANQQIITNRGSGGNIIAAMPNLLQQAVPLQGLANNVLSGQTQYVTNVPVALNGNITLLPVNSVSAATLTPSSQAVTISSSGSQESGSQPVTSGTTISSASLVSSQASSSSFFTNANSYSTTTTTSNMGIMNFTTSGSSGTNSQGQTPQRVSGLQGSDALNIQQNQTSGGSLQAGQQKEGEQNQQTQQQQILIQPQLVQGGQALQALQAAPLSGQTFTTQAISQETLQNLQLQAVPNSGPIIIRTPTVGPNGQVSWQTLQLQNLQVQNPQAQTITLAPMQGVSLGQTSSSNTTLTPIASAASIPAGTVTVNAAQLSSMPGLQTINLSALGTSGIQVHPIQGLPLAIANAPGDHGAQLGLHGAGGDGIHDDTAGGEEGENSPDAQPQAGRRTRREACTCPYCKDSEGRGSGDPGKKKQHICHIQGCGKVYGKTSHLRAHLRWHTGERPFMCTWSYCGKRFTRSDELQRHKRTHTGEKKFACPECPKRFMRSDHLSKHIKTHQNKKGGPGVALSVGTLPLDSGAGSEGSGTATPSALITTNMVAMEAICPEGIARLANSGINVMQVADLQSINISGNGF
Summary of the method: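 Transient MRTU-transfected HepG2, 24 h compound exposure. Total RNA → oligo(dT) RT → PCR of reporter → 6-FAM primer extension → HpaI digest → CE. Endpoint fitted both directions vs DMSO.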

[12] = ATG_SREBP_CIS: Attagene CIS-FACTORIAL HepG2 Assay for human Sterol Regulatory Element Binding (SREBP) (AID 2282962); conditions: HepG2 Attagene cis-factorial SREBP reporter, mRNA; actives raise or lower the signal
Summary of the method: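 Endogenous SREBP activity read as cis-element-driven reporter transcript in transiently transfected HepG2, 24 h post-dosing; quantified via RT-PCR plus capillary electrophoresis of fluorescent fragments. Gain or loss of signal fitted relative to DMSO baseline.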

[13] = biological target: Signal transducer and activator of transcription 3 (Homo sapiens) (UniProt P40763); assay: ATG_STAT3_CIS: Attagene CIS-FACTORIAL HepG2 Assay for human Signal Transducer and Activator of Transcription 3 (STAT3) (AID 2282963); conditions: HepG2, Attagene cis-factorial STAT3 reporter transcription; actives raise or lower the signal
Chain of Signal transducer and activator of transcription 3 (Homo sapiens) (P40763 whole entry, looked up): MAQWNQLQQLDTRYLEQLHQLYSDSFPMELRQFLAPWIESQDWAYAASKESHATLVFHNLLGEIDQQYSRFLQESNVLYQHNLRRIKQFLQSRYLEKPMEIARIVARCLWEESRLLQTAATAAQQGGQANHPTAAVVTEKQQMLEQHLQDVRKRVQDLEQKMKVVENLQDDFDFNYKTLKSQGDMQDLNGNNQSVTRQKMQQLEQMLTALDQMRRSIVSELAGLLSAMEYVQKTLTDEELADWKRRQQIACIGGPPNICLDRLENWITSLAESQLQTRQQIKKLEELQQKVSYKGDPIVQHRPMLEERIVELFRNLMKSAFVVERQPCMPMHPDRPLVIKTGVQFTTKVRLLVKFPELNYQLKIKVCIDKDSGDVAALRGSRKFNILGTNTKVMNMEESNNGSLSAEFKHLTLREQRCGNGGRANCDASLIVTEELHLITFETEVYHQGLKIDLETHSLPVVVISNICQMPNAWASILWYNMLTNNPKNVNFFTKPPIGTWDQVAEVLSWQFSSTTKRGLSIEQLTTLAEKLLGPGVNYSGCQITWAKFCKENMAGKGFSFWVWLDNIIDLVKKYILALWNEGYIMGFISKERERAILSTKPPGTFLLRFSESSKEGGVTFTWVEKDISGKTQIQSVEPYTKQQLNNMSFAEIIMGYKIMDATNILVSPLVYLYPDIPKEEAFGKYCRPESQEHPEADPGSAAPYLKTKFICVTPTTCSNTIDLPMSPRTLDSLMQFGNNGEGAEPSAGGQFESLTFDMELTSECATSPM
Summary of the method: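 HepG2, MRTU-transfected, 24 h dosing. RNA → RT → PCR → FAM label → HpaI → CE. Bidirectional fit vs DMSO.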

[14] = ATG_TA_CIS: Attagene CIS-FACTORIAL HepG2 Assay for human TA Basal Promoter (AID 2282964); conditions: HepG2 Attagene CIS-factorial TA basal promoter reporter; actives raise or lower the signal
Summary of the method: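 Background-control readout: TA basal promoter reporter mRNA, fitted in both directions relative to DMSO. Measured by RT-PCR and capillary electrophoresis 24 hours after treating HepG2 human liver cells transiently carrying multiplexed cis-regulated reporter constructs.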

[15] = ATG_TCF_b_cat_CIS: Attagene CIS-FACTORIAL HepG2 Assay for human T-Cell-Factor with beta-catenin (TCF/b-cat) (AID 2282965); conditions: HepG2 TCF/beta-catenin cis-reporter transcription, actives raise or lower the signal
Summary of the method: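 In this cis-format system, transfected HepG2 cells report endogenous transcription factor activity. Readout after 24 h exposure is reporter transcript abundance from RT-PCR and capillary electrophoresis, analysed for gain or loss of signal versus DMSO.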

[16] = ATG_TAL_CIS: Attagene CIS-FACTORIAL HepG2 Assay for human TAL Basal Promoter (AID 2282966); conditions: HepG2 Attagene cis-factorial TAL promoter reporter; actives raise or lower the signal;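 also: background control endpoint measuring basal TAL promoter reporter mRNA not a specific factor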
Summary of the method: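 Human hepatoma HepG2 cells, transfected with promoter-regulated reporter units, were treated 24 h. Reporter transcript levels, measured through RT-PCR and capillary electrophoresis, were fitted for gain or loss relative to DMSO.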

[17] = ATG_VDRE_CIS: Attagene CIS-FACTORIAL HepG2 Assay for human Vitamin D Receptor Element (VDRE) (AID 2282968); conditions: HepG2 VDRE cis-reporter transcription, actives raise or lower the signal
Summary of the method: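 Steps: transfect HepG2 with multiple reporter transcription units; dose chemicals 24 h; isolate RNA; RT-PCR; label with 6-FAM primer extension; HpaI digest; capillary electrophoresis. Curves fitted both directions against DMSO.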

[18] = ATG_TGFb_CIS: Attagene CIS-FACTORIAL HepG2 Assay for human Transforming Growth Factor (TGF) (AID 2282967); conditions: HepG2 Attagene CIS TGFb reporter, mRNA transcription; actives raise or lower the signal
Summary of the method: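 Endogenous TGFB1-linked transcription factor activity read as reporter mRNA via RT-PCR and capillary electrophoresis, 24 h after dosing transiently transfected HepG2 cells. Gain or loss of signal fitted relative to DMSO.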

[19] = ATG_Sox_CIS: Attagene CIS-FACTORIAL HepG2 Assay for human SRY-box transcription factor (SOX) (AID 2282960); conditions: HepG2 Attagene cis-factorial SOX reporter, mRNA; actives raise or lower the signal
Summary of the method: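 Endogenous factor activity in human liver HepG2 cells carrying transfected cis-regulated reporter units. RNA taken 24 h post-dose, reverse-transcribed, PCR-amplified and sized by capillary electrophoresis. Gain or loss of signal fitted relative to DMSO.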

Measured: AC50

CC[N+](CC)(CC)Cc1ccccc1
not listed: [18] | [19]
inactive: all other assays above

CCCCCCC(C)(C)C(=O)O
active: [3] 188 µM | [7] 164 µM | [8] 27.4 µM | [9] 55.5 µM | [17] 73.2 µM
not listed: [10] | [12] | [19]
inactive: all other assays above

Nc1ccn([C@@H]2O[C@H](CO)[C@@H](O)C2O)c(=O)n1 (stereo partly specified)
not listed: [8] | [18]
inactive: all other assays above

Oc1c(Cl)cc(Cl)cc1Sc1cc(Cl)cc(Cl)c1O
active: [5] 11.5 µM | [9] 1.52 µM | [10] 2.56 µM | [17] 3.4 µM
not listed: [7] | [8] | [12]
inactive: all other assays above
